Binding signal data for one sequence are collected here from article PMC7862700, “An all-to-all approach to the identification of sequence-specific readers for epigenetic DNA modifications on cytosine”.

What all share (experiment): DAPPL (digital affinity profiling via proximity ligation, sequencing); 10 mM Tris-HCl pH 7.5, 50 mM NaCl, 1 mM DTT, 4% glycerol, room temperature, 30 min; GST-TFs on glutathione beads, 16-mer random dsDNA library, 0.1% formaldehyde crosslink after washing; high values mean tight binding
For one experiment, the target named is T1, FLI1 (Homo sapiens, UniProt Q01543 1-452).
T1 sequence: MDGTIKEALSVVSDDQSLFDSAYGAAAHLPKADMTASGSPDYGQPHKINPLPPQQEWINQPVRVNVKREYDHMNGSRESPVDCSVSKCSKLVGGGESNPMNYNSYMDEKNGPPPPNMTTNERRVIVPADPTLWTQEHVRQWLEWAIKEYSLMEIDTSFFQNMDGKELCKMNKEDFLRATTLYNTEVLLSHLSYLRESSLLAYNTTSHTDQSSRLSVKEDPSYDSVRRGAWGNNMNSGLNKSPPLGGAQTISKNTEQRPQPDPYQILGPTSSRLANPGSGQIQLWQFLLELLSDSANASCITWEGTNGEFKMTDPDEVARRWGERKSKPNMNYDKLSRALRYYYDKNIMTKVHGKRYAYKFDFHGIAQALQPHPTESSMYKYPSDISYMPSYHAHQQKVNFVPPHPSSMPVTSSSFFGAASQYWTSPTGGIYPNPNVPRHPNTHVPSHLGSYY
The settings on record: protein: recombinant; tags: N-terminal GST; dsDNA, one strand shown. The procedure, abridged:
(§1)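 Beads coated with glutathione captured GST-fused human transcription factors that had been expressed in yeast, and the factors were then given DNA barcodes and pooled with a tag-only sample. The pools were incubated with 200 nmole of a random double-stranded 16-mer DNA library in Tris/NaCl/DTT/glycerol buffer for 30 min at room temperature, washed, crosslinked with 0.1% formaldehyde and proximity-ligated with BsaI/T4 ligase at 37 °C for 1 h. PCR amplification and Illumina NextSeq500 sequencing came last. Binding signal is each hexamer's read frequency for a factor divided by its frequency for the tag-only sample.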

Another experiment concerns the target T2, ELK1 (Homo sapiens, UniProt P19419 1-428).
T2 sequence: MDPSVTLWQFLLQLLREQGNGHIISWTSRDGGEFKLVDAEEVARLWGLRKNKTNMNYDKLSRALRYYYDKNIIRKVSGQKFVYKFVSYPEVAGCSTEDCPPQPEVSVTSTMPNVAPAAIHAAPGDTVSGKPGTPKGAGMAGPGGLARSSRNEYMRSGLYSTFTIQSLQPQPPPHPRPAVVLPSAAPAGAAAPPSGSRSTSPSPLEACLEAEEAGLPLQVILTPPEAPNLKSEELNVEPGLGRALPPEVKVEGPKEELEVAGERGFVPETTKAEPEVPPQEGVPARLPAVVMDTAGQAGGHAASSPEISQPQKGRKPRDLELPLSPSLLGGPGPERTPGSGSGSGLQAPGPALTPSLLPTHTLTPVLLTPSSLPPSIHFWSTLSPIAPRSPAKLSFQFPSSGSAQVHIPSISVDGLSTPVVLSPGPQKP
The settings on record: protein: recombinant; tags: N-terminal GST; dsDNA, one strand shown. The procedure, abridged:
as §1

The next experiment has as its target T3, GABPA (Homo sapiens, UniProt Q06546 1-454).
T3 sequence: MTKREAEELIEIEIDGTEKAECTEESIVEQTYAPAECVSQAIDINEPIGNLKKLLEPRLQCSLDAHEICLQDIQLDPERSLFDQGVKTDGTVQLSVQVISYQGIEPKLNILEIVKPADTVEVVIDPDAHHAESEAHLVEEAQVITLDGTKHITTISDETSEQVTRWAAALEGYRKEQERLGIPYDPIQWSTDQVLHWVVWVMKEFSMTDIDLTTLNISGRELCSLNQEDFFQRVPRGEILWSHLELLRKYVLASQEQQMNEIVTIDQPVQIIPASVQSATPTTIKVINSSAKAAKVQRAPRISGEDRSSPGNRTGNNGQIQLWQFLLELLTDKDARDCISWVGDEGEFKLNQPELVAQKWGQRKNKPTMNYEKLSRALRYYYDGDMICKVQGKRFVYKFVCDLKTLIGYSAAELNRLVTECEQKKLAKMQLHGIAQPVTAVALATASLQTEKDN
The settings on record: protein: recombinant; tags: N-terminal GST; dsDNA, one strand shown. The procedure, abridged:
as §1

Another experiment concerns the target T4, ERG (Homo sapiens, UniProt P11308 1-479).
T4 sequence: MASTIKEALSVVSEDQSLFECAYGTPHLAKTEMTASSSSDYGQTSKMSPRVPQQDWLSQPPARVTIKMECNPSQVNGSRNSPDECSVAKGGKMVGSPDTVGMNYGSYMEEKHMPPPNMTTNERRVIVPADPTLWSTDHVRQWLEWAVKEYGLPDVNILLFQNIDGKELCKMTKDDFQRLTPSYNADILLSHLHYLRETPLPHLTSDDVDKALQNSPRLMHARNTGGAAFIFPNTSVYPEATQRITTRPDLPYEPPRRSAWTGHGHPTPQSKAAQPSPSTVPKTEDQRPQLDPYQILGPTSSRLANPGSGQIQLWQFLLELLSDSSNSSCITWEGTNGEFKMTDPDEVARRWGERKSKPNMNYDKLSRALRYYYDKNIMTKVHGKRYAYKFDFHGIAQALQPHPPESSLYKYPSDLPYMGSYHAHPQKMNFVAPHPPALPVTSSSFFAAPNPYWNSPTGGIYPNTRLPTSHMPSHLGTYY
The settings on record: protein: recombinant; tags: N-terminal GST; dsDNA, one strand shown. The procedure, abridged: as §1

Another experiment concerns the target ELF1 (Homo sapiens, UniProt P32519 1-619). The settings on record: protein: recombinant; tags: N-terminal GST; dsDNA, one strand shown. The procedure, abridged:
as §1

For the next experiment, the target named is T5, EHF (Homo sapiens, UniProt Q9NZC4 1-300).
T5 sequence: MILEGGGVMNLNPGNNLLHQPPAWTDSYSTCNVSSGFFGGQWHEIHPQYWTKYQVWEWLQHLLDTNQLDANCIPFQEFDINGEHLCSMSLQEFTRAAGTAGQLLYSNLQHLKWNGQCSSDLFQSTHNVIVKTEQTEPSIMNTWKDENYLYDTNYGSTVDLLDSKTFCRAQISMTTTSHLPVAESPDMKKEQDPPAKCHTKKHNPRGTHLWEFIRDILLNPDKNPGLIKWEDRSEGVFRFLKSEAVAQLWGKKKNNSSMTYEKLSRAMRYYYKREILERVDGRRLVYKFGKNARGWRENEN
The settings on record: protein: recombinant; tags: N-terminal GST; dsDNA, one strand shown. The procedure, abridged:
as §1

The target of a further experiment is SPI1 (Homo sapiens, UniProt P17947 1-270). The settings on record: protein: recombinant; tags: N-terminal GST; dsDNA, one strand shown. In short, it runs like this:
as §1

The next experiment addresses SPIB (Homo sapiens, UniProt Q01892 1-262). The settings on record: protein: recombinant; tags: N-terminal GST; dsDNA, one strand shown. In short, it runs like this:
as §1

A further experiment deals with T6, ELK3 (Homo sapiens, UniProt P41970 1-407).
T6 sequence: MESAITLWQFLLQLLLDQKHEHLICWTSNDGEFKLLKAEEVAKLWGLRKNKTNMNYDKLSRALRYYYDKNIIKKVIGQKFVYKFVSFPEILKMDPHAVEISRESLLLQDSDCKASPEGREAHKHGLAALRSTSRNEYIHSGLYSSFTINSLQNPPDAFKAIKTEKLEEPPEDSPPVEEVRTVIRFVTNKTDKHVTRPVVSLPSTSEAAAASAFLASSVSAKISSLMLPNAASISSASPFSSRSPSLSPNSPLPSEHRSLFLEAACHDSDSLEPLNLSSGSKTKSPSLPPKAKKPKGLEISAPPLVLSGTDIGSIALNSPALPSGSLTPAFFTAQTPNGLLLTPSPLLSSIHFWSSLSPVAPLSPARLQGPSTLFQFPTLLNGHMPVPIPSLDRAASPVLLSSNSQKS
The settings on record: protein: recombinant; tags: N-terminal GST; dsDNA, one strand shown. The procedure, abridged: as §1

A further experiment addresses T7, FEV (Homo sapiens, UniProt Q99581 1-238).
T7 sequence: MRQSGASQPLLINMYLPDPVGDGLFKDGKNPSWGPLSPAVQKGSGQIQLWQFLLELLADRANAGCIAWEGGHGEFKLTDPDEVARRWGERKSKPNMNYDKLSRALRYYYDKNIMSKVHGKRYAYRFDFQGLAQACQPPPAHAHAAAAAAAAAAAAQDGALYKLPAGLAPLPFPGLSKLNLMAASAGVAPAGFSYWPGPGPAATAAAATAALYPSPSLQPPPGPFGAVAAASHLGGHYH
The settings on record: protein: recombinant; tags: N-terminal GST; dsDNA, one strand shown. The procedure, abridged: as §1

The next experiment addresses ETV5 (Homo sapiens, UniProt P41161 1-510). The settings on record: protein: recombinant; tags: N-terminal GST; dsDNA, one strand shown. The procedure, abridged:
as §1

For another experiment, the target named is HSF1 (Homo sapiens, UniProt Q00613 1-529). The settings on record: protein: recombinant; tags: N-terminal GST; chain copies: 3; dsDNA, one strand shown. The procedure, abridged:
as §1

Another experiment concerns the target T8, SPIC (Homo sapiens, UniProt Q8N5J4 1-248).
T8 sequence: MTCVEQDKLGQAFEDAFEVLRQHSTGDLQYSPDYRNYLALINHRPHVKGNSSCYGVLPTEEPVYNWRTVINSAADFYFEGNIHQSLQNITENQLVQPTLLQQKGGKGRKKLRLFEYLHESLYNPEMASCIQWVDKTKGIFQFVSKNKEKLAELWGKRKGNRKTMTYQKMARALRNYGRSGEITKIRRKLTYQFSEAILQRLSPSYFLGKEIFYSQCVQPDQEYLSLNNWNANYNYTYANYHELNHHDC
The settings on record: protein: recombinant; tags: N-terminal GST; dsDNA, one strand shown. The procedure, abridged: as §1

The target in a further experiment is ELF4 (Homo sapiens, UniProt Q99607 1-663). The settings on record: protein: recombinant; tags: N-terminal GST; dsDNA, one strand shown. The procedure, abridged:
as §1

Another experiment deals with T9, ELK4 (Homo sapiens, UniProt P28324-2 1-405).
T9 sequence: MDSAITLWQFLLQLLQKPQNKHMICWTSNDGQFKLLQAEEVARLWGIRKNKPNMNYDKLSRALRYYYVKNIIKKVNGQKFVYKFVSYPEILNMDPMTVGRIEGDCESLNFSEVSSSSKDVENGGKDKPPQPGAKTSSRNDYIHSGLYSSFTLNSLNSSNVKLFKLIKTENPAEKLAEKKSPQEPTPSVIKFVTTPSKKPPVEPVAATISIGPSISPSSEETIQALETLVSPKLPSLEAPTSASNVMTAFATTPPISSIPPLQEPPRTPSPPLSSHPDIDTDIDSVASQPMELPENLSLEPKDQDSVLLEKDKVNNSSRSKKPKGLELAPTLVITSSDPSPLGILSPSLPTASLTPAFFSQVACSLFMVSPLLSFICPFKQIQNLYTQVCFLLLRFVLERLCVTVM
The settings on record: protein: recombinant; tags: N-terminal GST; dsDNA, one strand shown. The procedure, abridged:
as §1

The target of another experiment is T10, ETV2 (Homo sapiens, UniProt O00321 1-342).
T10 sequence: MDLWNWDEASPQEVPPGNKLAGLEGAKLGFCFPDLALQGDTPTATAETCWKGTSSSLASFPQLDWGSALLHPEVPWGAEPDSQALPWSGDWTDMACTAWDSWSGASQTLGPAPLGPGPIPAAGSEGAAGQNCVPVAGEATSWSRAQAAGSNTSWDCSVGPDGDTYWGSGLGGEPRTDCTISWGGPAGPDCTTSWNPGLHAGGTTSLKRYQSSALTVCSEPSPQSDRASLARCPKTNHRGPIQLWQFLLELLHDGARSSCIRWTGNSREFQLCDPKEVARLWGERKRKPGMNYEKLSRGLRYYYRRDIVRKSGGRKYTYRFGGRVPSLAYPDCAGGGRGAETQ
The settings on record: protein: recombinant; tags: N-terminal GST; dsDNA, one strand shown. The procedure, abridged:
as §1

Another experiment concerns the target T11, ELF3 (Homo sapiens, UniProt P78545 1-371).
T11 sequence: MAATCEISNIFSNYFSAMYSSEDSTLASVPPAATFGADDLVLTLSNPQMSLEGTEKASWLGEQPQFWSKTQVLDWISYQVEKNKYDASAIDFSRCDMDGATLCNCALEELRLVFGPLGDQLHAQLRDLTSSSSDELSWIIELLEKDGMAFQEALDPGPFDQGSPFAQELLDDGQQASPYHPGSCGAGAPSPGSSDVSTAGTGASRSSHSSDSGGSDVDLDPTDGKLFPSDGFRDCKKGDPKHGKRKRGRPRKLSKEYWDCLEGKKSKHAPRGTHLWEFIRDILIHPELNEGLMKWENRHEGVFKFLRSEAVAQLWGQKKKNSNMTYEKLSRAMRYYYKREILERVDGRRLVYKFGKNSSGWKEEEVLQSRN
The settings on record: protein: recombinant; tags: N-terminal GST; dsDNA, one strand shown. The procedure, abridged: as §1

The target of another experiment is CRX (Homo sapiens, UniProt O43186 1-299). The settings on record: protein: recombinant; tags: N-terminal GST; dsDNA, one strand shown. In short, it runs like this: as §1
The next experiment addresses ETV1 (Homo sapiens, UniProt P50549 1-477). The settings on record: protein: recombinant; tags: N-terminal GST; dsDNA, one strand shown. The procedure, abridged:
as §1

Chain of SPIB (Q01892 whole entry): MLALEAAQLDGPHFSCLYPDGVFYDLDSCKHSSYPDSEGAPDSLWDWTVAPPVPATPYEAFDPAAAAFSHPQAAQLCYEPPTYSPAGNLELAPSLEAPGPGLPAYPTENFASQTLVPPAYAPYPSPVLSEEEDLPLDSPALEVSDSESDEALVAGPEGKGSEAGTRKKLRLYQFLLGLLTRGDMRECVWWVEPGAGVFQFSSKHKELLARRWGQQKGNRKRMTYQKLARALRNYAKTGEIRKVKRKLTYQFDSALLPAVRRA
Chain of ETV1 (P50549 whole entry): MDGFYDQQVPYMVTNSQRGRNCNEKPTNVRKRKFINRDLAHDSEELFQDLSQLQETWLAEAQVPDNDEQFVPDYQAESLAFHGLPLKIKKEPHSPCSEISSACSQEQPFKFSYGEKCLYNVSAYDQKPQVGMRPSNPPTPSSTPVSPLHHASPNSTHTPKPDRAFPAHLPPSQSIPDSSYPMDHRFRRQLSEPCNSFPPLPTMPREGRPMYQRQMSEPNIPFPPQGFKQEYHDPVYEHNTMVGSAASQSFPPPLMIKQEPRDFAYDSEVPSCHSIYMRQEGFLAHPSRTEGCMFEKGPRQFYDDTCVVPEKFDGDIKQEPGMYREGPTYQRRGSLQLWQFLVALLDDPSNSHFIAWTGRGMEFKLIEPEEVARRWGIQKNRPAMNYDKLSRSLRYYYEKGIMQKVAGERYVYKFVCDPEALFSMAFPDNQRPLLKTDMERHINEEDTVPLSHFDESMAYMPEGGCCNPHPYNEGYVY
Chain of HSF1 (Q00613 whole entry): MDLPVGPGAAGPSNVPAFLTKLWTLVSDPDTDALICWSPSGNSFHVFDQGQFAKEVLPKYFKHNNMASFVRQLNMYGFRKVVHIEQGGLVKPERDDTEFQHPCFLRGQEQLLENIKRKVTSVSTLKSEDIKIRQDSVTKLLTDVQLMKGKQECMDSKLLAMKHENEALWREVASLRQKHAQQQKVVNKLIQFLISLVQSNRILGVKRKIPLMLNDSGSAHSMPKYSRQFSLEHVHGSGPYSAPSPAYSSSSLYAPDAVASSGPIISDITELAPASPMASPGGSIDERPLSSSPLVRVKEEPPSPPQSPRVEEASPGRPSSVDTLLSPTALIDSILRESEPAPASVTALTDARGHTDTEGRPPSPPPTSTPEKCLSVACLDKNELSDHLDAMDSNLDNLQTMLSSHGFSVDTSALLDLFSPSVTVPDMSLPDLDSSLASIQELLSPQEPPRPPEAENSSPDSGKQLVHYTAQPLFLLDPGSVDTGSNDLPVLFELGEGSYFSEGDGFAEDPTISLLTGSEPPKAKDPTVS
Chain of ELF1 (P32519 whole entry): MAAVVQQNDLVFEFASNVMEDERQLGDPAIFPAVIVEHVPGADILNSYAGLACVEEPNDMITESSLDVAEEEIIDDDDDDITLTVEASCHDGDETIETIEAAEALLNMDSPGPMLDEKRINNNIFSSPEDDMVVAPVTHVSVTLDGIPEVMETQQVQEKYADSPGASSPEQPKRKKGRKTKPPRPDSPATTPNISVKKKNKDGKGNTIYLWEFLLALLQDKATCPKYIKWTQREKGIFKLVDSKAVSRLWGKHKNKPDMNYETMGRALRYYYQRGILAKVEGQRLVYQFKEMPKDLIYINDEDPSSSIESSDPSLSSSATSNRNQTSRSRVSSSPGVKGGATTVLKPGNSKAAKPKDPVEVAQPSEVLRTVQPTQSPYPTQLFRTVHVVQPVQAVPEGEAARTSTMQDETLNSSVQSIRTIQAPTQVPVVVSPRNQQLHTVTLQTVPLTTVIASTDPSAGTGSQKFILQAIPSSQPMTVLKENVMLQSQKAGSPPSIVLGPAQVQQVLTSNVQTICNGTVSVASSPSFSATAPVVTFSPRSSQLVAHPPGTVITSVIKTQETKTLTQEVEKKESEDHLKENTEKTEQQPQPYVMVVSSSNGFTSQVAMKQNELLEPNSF
Chain of ELF4 (Q99607 whole entry): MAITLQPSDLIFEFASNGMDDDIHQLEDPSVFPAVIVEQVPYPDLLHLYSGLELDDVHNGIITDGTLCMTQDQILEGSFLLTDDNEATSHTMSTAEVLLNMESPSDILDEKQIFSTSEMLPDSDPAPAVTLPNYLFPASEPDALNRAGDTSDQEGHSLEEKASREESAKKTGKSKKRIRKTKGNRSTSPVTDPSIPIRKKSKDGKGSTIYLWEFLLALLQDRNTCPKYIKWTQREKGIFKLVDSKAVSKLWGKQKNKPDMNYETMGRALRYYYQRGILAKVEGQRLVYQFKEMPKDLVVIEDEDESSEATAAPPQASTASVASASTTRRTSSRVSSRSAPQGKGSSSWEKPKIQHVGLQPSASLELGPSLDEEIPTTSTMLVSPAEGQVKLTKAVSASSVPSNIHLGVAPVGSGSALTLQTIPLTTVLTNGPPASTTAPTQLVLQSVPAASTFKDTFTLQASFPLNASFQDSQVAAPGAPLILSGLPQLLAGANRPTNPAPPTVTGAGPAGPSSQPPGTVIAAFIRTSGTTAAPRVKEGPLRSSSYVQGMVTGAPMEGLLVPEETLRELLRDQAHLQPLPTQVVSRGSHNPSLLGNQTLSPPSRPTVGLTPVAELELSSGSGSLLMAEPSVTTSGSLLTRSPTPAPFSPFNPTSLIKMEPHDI
Chain of CRX (O43186 whole entry): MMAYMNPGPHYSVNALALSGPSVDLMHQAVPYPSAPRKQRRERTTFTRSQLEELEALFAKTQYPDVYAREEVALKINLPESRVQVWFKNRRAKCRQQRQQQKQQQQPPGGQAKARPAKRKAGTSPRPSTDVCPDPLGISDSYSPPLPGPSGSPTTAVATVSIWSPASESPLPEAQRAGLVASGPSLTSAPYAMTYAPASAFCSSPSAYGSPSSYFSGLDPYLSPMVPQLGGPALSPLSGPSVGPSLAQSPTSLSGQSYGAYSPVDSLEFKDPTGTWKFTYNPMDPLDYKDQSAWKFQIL
Chain of ETV5 (P41161 whole entry): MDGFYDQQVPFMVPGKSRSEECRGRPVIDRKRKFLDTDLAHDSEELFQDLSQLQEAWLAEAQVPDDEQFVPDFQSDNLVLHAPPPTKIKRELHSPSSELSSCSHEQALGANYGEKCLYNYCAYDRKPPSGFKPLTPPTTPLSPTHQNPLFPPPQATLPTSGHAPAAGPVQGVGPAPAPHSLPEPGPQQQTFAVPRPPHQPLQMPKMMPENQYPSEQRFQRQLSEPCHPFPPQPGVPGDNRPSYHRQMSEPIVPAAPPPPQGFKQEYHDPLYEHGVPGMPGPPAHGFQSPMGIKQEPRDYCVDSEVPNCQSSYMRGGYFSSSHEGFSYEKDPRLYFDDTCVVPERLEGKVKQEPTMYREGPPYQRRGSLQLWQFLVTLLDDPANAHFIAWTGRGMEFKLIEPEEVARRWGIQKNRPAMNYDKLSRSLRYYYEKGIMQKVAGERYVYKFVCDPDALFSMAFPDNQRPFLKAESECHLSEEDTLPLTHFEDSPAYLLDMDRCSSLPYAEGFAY

With ACCCGC, the binding signal with FLI1 was 1.27 fold enrichment (6-mer frequency, TF over GST control); with ELK1, 1.29 fold enrichment (6-mer frequency, TF over GST control); with GABPA, 1.35 fold enrichment (6-mer frequency, TF over GST control); with ERG it was 1.21 fold enrichment (6-mer frequency, TF over GST control); in the experiment with ELF1, 1.33 fold enrichment (6-mer frequency, TF over GST control); with EHF it was 1.2 fold enrichment (6-mer frequency, TF over GST control). For the same sequence, the binding signal was 1.32 fold enrichment (6-mer frequency, TF over GST control) in the experiment with SPI1; 1.27 fold enrichment (6-mer frequency, TF over GST control) with SPIB; 1.32 fold enrichment (6-mer frequency, TF over GST control) with ELK3; 1.24 fold enrichment (6-mer frequency, TF over GST control) with FEV; 1.24 fold enrichment (6-mer frequency, TF over GST control) with ETV5; 1.13 fold enrichment (6-mer frequency, TF over GST control) with HSF1. Besides, the binding signal in the experiment with SPIC was 1.16 fold enrichment (6-mer frequency, TF over GST control); in the experiment with ELF4, 1.35 fold enrichment (6-mer frequency, TF over GST control); with ELK4, 1.39 fold enrichment (6-mer frequency, TF over GST control); in the experiment with ETV2 it was 1.24 fold enrichment (6-mer frequency, TF over GST control); with ELF3 it was 1.15 fold enrichment (6-mer frequency, TF over GST control); in the experiment with CRX, 1.1 fold enrichment (6-mer frequency, TF over GST control). Also, the binding signal with ETV1 was 1.27 fold enrichment (6-mer frequency, TF over GST control).
